Source: the supplement of paper PMC3334620
In all, about 33,000 sequences were measured (“E-score (-0.5 to 0.5)”: median about -0.013, highest 2% from about 0.3 on). The sample as a whole holds a higher share of the highest values than the screen did.

Each sequence was assayed against T1, Msn1 (UniProt P22148) (assay: PBM E-score (8-mer binding enrichment) (E-score (-0.5 to 0.5)); higher = stronger / more preferred TF binding). Details: protein concentration: 200 nM; construct: GST-full length.
T1 sequence: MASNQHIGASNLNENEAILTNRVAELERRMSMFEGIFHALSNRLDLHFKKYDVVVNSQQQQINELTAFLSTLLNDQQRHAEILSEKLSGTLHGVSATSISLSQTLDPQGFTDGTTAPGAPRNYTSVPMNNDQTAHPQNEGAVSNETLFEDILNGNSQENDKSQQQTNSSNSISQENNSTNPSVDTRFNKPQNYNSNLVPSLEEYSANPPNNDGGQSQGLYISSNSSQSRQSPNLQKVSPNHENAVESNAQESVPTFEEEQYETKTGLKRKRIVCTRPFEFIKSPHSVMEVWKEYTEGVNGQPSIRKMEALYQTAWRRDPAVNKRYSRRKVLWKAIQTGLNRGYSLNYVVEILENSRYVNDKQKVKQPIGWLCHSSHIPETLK
Summary of the method: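 Each ungapped eight-base word and its reverse complement, pooled, received an E-score from the Universal PBM Analysis Suite. Underlying scans, normalised with masliner, recorded fluorescent anti-GST bound to GST-tagged yeast transcription factors. These were applied at about 100-200 nM to universal all-10-mer Agilent arrays double-stranded by primer extension.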

Sequence | PBM E-score
AGATTGCC | -0.0449
AAACGCCT | -0.0244
CCTTTGTC | 0.367
ATTTTGTC | 0.468
ACCGACAA | 0.268
CTGACACA | 0.0572
CACATATC | 0.0551
CCACAAAA | 0.0569
CCACCAAC | -0.0306
CGACACAC | 0.0525
AAATGGAT | -0.0165
ATTGTTCG | 0.259
AACATTCA | -0.0503
GATGTCAA | 0.0785
GACACAAA | 0.395
CGACCCCA | -0.177
CGACAATC | 0.113
GACGGAAA | 0.106
GCTGTCCA | 0.159
CTTGTGTA | 0.114
GTTGTTAA | 0.334
CGATTGTA | 0.088
GAGTCCAA | -0.0901
ATGTCTTA | 0.423
AAACAAAT | 0.199

Sequence | PBM E-score
TAAGACCA | -0.13
CACACAAA | 0.115
CTGTCCGC | 0.114
TTCCAAAA | 0.192
ATGGAAAT | 0.0754
CTGCGACC | -0.19
AATGTACT | 0.364
AAGCTCGT | 0.0392
CCGGGACG | -0.0555
ATATTCCC | 0.0634
ACGACATC | 0.163
GCGATCAA | -0.0507
GCACGACA | -0.045
AAAAAGTG | -0.0627
GTCCTTAA | 0.433
ACTGGACA | 0.374
GATACAAC | 0.212
CTGTCCGA | 0.275
AGGTCACC | -0.0357
AATTAGTA | 0.211
ACGACATA | 0.319
AGGGTTTG | -0.0242
AAGGACTG | -0.0408
ACAAGAGG | -0.011
GTCCTAAC | 0.36

Sequence | PBM E-score
CCATTTTA | 0.259
CCCTTCGG | -0.0863
ATGTCTAC | 0.313
CTAGTGGA | -0.211
CACTAGCA | -0.0794
ATATTCCG | 0.321
AGAGGACA | 0.353
GGTGACAC | -0.0303
GACACATA | 0.361
AGTGGGAC | 0.118
CGTACAAC | 0.093
ACATATCA | 0.319
AATGTCAC | 0.381
AATGTGCG | -0.0792
TAACAAAA | 0.228
GACAAGCC | 0.318
GGAGAACA | 0.0888
ACACAGGT | 0.0743
GATTGTGC | -0.0365
ACACAAAC | 0.0132
ACGTCGCT | -0.211
AATGGAGC | -0.132
AGTACATA | 0.221
TATGAGAA | 0.0684
TGGTACCA | -0.0646

Sequence | PBM E-score
TATGTGAA | -0.121
AATTAATT | 0.168
AATTGTAG | 0.167
TCGGGAAA | 0.176
TCAGACCA | -0.0852
AATCTAAG | 0.00698
CAACTATG | 0.161
GAACGTCC | 0.206
ACGATGTA | 0.00548
CTGTGAGA | 0.00231
GACAAGCA | 0.278
ACAAAATG | 0.312
ACATACTC | 0.0584
ACCTAAGG | -0.14
GGCTGGAC | -0.135
CCCTCGAA | -0.0781
ATCCTACA | -0.189
AGAGACAA | 0.375
AGGTACAA | 0.394
GATCTGTA | -0.0087
AGCGGCAG | -0.149
CACAATTA | 0.128
AGAGTCCT | -0.0894
CACATCCC | -0.14
AAGACATG | 0.337

Sequence | PBM E-score
CTACATTA | 0.00564
AGTTTGTC | 0.446
CACCAGAC | 0.00954
CACAAAAC | 0.0522
GCGCGCGC | 0.333
GAGACACA | 0.272
AAAATCTG | 0.182
ACATACAT | 0.309
ACAAGACG | 0.0049
AGTACATG | 0.266
ACAGGGAT | -0.147
ATATTTTG | 0.176
AAGTCCGG | 0.22
TCATATGA | 0.297
GCTATGAA | -0.00947
GGTCCTAA | 0.18
AAAGACCT | 0.0725
AATGGCTA | -0.0496
ACTGTCTG | 0.079
TCGACGAA | 0.118
CCACACGA | 0.00165
GAGTACTA | 0.198
GCCTTCGC | -0.098
CCGAAAAC | 0.0665
CGAATCGA | 0.213

Sequence | PBM E-score
ACCCGGTA | 0.0382
TGTACTAA | 0.321
CGCGGACG | 0.181
AGAAAACT | 0.116
AAAGATAA | 0.14
AAGCGGAC | 0.014
TAAGACGA | -0.00272
GTTGATTA | 0.135
TAGACACA | 0.163
AAATCTCC | -0.234
ATACAAAT | 0.335
AGGACACG | 0.467
ACGGACCA | 0.0706
ATATTGTG | -0.00984
TGGGACAA | 0.471
ATATTAAT | 0.243
GCATTTCA | 0.0826
CAGTACAA | 0.262
GTGGTACA | 0.13
ATTTGCCG | 0.136
CCAAATGC | -0.0167
AGGTCCGA | 0.132
TCACCCCA | 0.108
GTATGTAA | 0.0384
ATCTGTTA | 0.183

Sequence | PBM E-score
AGGACATC | 0.477
ATGACAAA | 0.433
AGCCACTA | -0.0424
ACAGGGAC | 0.324
CTAATGTA | 0.143
AAAGTCGT | 0.223
CTATGTCA | 0.167
AATGTCAG | 0.254
CGAGGACC | -0.14
GGTCCGGA | 0.216
CATGTATA | 0.141
ACAAATAC | 0.328
AACATGTC | 0.401
AGACATTG | 0.402
CCATTGTC | 0.311
ATGTCGAG | 0.162
CCGTTGCA | 0.0113
CAATTCAG | 0.0996
AGAAATAT | 0.181
AGAATGTC | 0.459
AGAGTATG | -0.143
ATACAAAA | 0.2
ATTAAAAG | 0.156
